The panel holds about 79,000 compounds, 15% with a hit somewhere; the sample as a whole holds those more often. Active and inactive are the calls of the source. Rule as the data show it: active = growth inhibition above about 70%; inactive = the rest.
How the values were obtained:
[1] = NCI Yeast Anticancer Drug Screen. Data for the wt1 strain (AID 149);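 also: 0% = growth of vehicle-treated wt1 cultures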; details: S. cerevisiae wt1 strain (SPY 50644) growth inhibition, active compounds read high
In short: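 Compounds are added to wt1 yeast cultures. Growth is then measured. Inhibition is expressed relative to vehicle-treated controls.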

[2] = NCI Yeast Anticancer Drug Screen. Data for the rad50EPP+ strain (AID 151);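 also: 0% = growth of vehicle-treated control cultures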; details: S. cerevisiae rad50 mutant strain, active compounds read high
In short: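 In this screen, rad50EPP+ yeast were exposed to compounds. Growth inhibition was scored against vehicle-treated controls.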

[3] = NCI Yeast Anticancer Drug Screen. Data for the mgt1 strain (AID 153); details: S. cerevisiae mgt1 mutant growth inhibition, active compounds read high
In short: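 mgt1 strain exposed; growth vs vehicle control recorded as inhibition.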

[4] = NCI Yeast Anticancer Drug Screen. Data for the rad50 strain (AID 155);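 also: 0% = growth of vehicle-only cultures of the same strain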; details: S. cerevisiae rad50 strain growth inhibition, active compounds read high
In short: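 Inhibition values express reduced yeast growth in compound-treated cultures relative to vehicle-treated controls.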

[5] = NCI Yeast Anticancer Drug Screen. Data for the mec2-1 strain (AID 157); details: S. cerevisiae mec2-1 strain, active compounds read high
In short: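 Vehicle-treated cultures served as reference for growth inhibition of compound-exposed mec2-1 yeast.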

[6] = NCI Yeast Anticancer Drug Screen. Data for the rad14 strain (AID 159);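 also: 0% = growth of vehicle-treated control cultures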; details: S. cerevisiae rad14 strain growth inhibition, active compounds read high
In short: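 A mutant yeast strain defective in DNA damage repair is treated with compound; inhibition of its growth is scored against untreated, vehicle-exposed cultures.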

[7] = NCI Yeast Anticancer Drug Screen. Data for the sgs1 mgt1 strain (AID 161);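 also: 0% = growth of cultures given vehicle only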; details: S. cerevisiae sgs1 mgt1 strain, active compounds read high
In short: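 Inhibition of yeast growth, normalised to vehicle-treated controls, is reported for a strain bearing genetic alterations in DNA damage repair.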

[8] = NCI Yeast Anticancer Drug Screen. Data for the CLN2oe strain (AID 163);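 also: 0% = growth of vehicle-only control cultures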; details: S. cerevisiae CLN2oe strain, active compounds read high
In short: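 Inhibition relative to vehicle-treated yeast is reported. Cells: strain with genetic alteration in cell-cycle control, grown with compound.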

[9] = NCI Yeast Anticancer Drug Screen. Data for the cln2 rad14 strain (AID 165);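 also: 0% = growth equal to vehicle treated cultures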; details: S. cerevisiae cln2 rad14 strain, active compounds read high
In short: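 Each compound was tested on cln2 rad14 yeast. Inhibition of growth was calculated against vehicle-exposed controls.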

[10] = NCI Yeast Anticancer Drug Screen. Data for the bub3 strain (AID 167); details: S. cerevisiae bub3 mutant strain, active compounds read high
In short: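 Steps: expose the mutant yeast strain to compound; grow alongside vehicle-treated cultures; measure growth; express inhibition against the vehicle cultures.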

[11] = NCI Yeast Anticancer Drug Screen. Data for the wt2 strain (AID 169);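 also: 0% = growth of vehicle-treated yeast cultures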; details: S. cerevisiae wt2 strain growth inhibition, active compounds read high
In short: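 Inhibition of yeast growth was determined after compound treatment, normalised to controls receiving only vehicle.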

[12] = NCI Yeast Anticancer Drug Screen. Data for the mlh1 strain (AID 171);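 also: 0% = growth of vehicle-treated control cultures of the same strain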; details: S. cerevisiae mlh1 strain growth inhibition, active compounds read high
In short: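 Vehicle-normalised growth inhibition of a repair- or checkpoint-altered yeast strain following compound treatment.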

[13] = NCI Yeast Anticancer Drug Screen. Data for the sgs1 strain (AID 173);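 also: 0% = growth of vehicle-only control cultures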; details: S. cerevisiae sgs1 mutant, active compounds read high
In short: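 Screen format: yeast with repair or checkpoint alterations, compound exposure, growth read relative to vehicle.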

[14] = NCI Yeast Anticancer Drug Screen. Data for the mlh1 rad18 strain (AID 175); details: S. cerevisiae mlh1 rad18 strain growth inhibition, active compounds read high
In short: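 Vehicle-treated cultures served as the reference for growth inhibition in a yeast strain carrying DNA damage repair alterations exposed to each compound.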

[15] = NCI Yeast Anticancer Drug Screen. Data for the rad18 strain (AID 177); details: S. cerevisiae rad18 mutant growth inhibition, active compounds read high
In short: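 Test articles were incubated with altered yeast defective in DNA damage repair. Results are given as inhibition of growth versus vehicle.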

[16] = at 5.0 µM (retest, dose inferred, filed as 0.5)
[17] = at 50.0 µM (retest, dose inferred, filed as 5.0)

Measured: growth inhibition

S=c1[nH]nc(-c2ccc(Cl)cc2)s1
active: [1]; at 33.0 µM 78% | [1]; at 100.0 µM 96% | [2]; at 100.0 µM 81% | [3]; at 33.0 µM 83% | [3]; at 100.0 µM 97% | [4]; [16] 73% | [4]; at 33.0 µM 90% | [4]; [17] 99% | [4]; at 50.0 µM 87.2% | [4]; at 100.0 µM 95% | [5]; [16] 72% | [5]; at 33.0 µM 71% | [5]; [17] 99% | [5]; at 50.0 µM 87.8% | [5]; at 100.0 µM 96% | [6]; at 33.0 µM 92% | [6]; at 100.0 µM 97% | [7]; [17] 97% | [8]; at 100.0 µM 95% | [9]; [17] 97% | [10]; at 33.0 µM 81% | [10]; [17] 96% | [10]; at 100.0 µM 96% | [11]; at 100.0 µM 96% | [12]; at 100.0 µM 96% | [13]; at 100.0 µM 94% | [14]; [16] 80% | [14]; [17] 99% | [14]; at 50.0 µM 86% | [15]; at 33.0 µM 92% | [15]; at 100.0 µM 96%
inactive: [1]; at 1.2 µM -18% | [1]; at 3.7 µM -21% | [1]; at 11.0 µM -25% | [2]; at 1.2 µM -1% | [2]; at 3.7 µM -1% | [2]; at 11.0 µM -9% | [2]; at 33.0 µM 31% | [3]; at 1.2 µM 8% | [3]; at 3.7 µM 11% | [3]; at 11.0 µM 12% | [4]; at 1.2 µM -6% | [4]; at 3.7 µM -7% | [4]; at 11.0 µM 21% | [5]; at 1.2 µM 1% | [5]; at 3.7 µM 12% | [5]; at 11.0 µM -15% | [6]; at 1.2 µM -24% | [6]; at 3.7 µM -18% | [6]; at 11.0 µM -16% | [7]; [16] -8% | [8]; at 1.2 µM 6% | [8]; at 3.7 µM 12% | [8]; at 11.0 µM -10% | [8]; at 33.0 µM 55% | [9]; [16] 52% | [10]; at 1.2 µM 23% | [10]; at 3.7 µM 24% | [10]; [16] 27% | [10]; at 11.0 µM 16% | [11]; at 1.2 µM -28% | [11]; at 3.7 µM -21% | [11]; at 11.0 µM -28% | [11]; at 33.0 µM 69% | [12]; at 1.2 µM -16% | [12]; at 3.7 µM -17% | [12]; at 11.0 µM -8% | [12]; at 33.0 µM 67% | [13]; at 1.2 µM -13% | [13]; at 3.7 µM -13% | [13]; at 11.0 µM -16% | [13]; at 33.0 µM 64% | [15]; at 1.2 µM -15% | [15]; at 3.7 µM -6% | [15]; at 11.0 µM 21%

O=C(O)c1ccccc1.[Ag]
inactive: [8]; at 1.2 µM 50%
active: [1]; at 1.2 µM 88% | [1]; at 3.7 µM 101% | [1]; at 11.0 µM 99% | [1]; at 33.0 µM 99% | [1]; at 100.0 µM 99% | [2]; at 1.2 µM 94% | [2]; at 3.7 µM 101% | [2]; at 11.0 µM 99% | [2]; at 33.0 µM 99% | [2]; at 100.0 µM 98% | [3]; at 1.2 µM 98% | [3]; at 3.7 µM 101% | [3]; at 11.0 µM 99% | [3]; at 33.0 µM 99% | [3]; at 100.0 µM 99% | [6]; at 1.2 µM 91% | [6]; at 3.7 µM 101% | [6]; at 11.0 µM 99% | [6]; at 33.0 µM 99% | [6]; at 100.0 µM 99% | [8]; at 3.7 µM 101% | [8]; at 11.0 µM 98% | [8]; at 33.0 µM 98% | [8]; at 100.0 µM 98% | [11]; at 1.2 µM 76% | [11]; at 3.7 µM 101% | [11]; at 11.0 µM 99% | [11]; at 33.0 µM 99% | [11]; at 100.0 µM 99% | [12]; at 1.2 µM 96% | [12]; at 3.7 µM 101% | [12]; at 11.0 µM 99% | [12]; at 33.0 µM 99% | [12]; at 100.0 µM 99% | [13]; at 1.2 µM 75% | [13]; at 3.7 µM 101% | [13]; at 11.0 µM 99% | [13]; at 33.0 µM 99% | [13]; at 100.0 µM 99% | [15]; at 1.2 µM 74% | [15]; at 3.7 µM 101% | [15]; at 11.0 µM 99% | [15]; at 33.0 µM 99% | [15]; at 100.0 µM 99%

O=C(/C=C/c1cccc2ccccc12)c1ccc(Cl)cc1
inactive: [1]; at 1.2 µM -30% | [1]; at 3.7 µM -19% | [1]; at 11.0 µM -28% | [1]; at 33.0 µM -34% | [1]; at 100.0 µM -45% | [2]; at 1.2 µM -3% | [2]; at 3.7 µM 4% | [2]; at 11.0 µM 9% | [2]; at 33.0 µM 0% | [2]; at 100.0 µM -12% | [3]; at 1.2 µM 13% | [3]; at 3.7 µM 11% | [3]; at 11.0 µM 7% | [3]; at 33.0 µM 8% | [3]; at 100.0 µM -5% | [4]; at 1.2 µM 24% | [4]; at 3.7 µM 27% | [4]; [16] 37% | [4]; at 11.0 µM 24% | [4]; at 33.0 µM 13% | [4]; at 100.0 µM 13% | [5]; at 1.2 µM 11% | [5]; at 3.7 µM 14% | [5]; [16] 67% | [5]; at 11.0 µM -2% | [5]; at 33.0 µM -6% | [5]; at 100.0 µM -12% | [6]; at 1.2 µM -28% | [6]; at 3.7 µM -23% | [6]; at 11.0 µM -30% | [6]; at 33.0 µM -38% | [6]; at 100.0 µM -35% | [7]; [16] -3% | [7]; [17] 42% | [8]; at 1.2 µM 5% | [8]; at 3.7 µM 4% | [8]; at 11.0 µM -27% | [8]; at 33.0 µM -35% | [8]; at 100.0 µM -43% | [9]; [16] 28% | [9]; [17] -7% | [10]; at 1.2 µM 6% | [10]; at 3.7 µM 11% | [10]; [16] 2% | [10]; at 11.0 µM 9% | [10]; at 33.0 µM 7% | [10]; [17] 17% | [10]; at 100.0 µM -6% | [11]; at 1.2 µM -25% | [11]; at 3.7 µM -19% | [11]; at 11.0 µM -28% | [11]; at 33.0 µM -33% | [11]; at 100.0 µM -33% | [12]; at 1.2 µM -33% | [12]; at 3.7 µM -24% | [12]; at 11.0 µM -34%
active: [4]; [17] 98% | [4]; at 50.0 µM 83.5% | [5]; [17] 99% | [5]; at 50.0 µM 74.6%

Source: PubChem BioAssay (NCI)
